Screening data (PubChem BioAssay)
Cruzain Triton: qHTS Assay for Promiscuous and Specific Inhibitors of Cruzain (with detergent) | Potency, µM, most hits filed as inhibitors | 200,000 tested, 0.43% active | purified cruzain, Z-FR-AMC fluorescence, 0.01% Triton | Cruzipain (Trypanosoma cruzi), P25779; also: nearly all actives have a fitted effect of over 40% in size
Target sequence (P25779 123-467 limits assumed): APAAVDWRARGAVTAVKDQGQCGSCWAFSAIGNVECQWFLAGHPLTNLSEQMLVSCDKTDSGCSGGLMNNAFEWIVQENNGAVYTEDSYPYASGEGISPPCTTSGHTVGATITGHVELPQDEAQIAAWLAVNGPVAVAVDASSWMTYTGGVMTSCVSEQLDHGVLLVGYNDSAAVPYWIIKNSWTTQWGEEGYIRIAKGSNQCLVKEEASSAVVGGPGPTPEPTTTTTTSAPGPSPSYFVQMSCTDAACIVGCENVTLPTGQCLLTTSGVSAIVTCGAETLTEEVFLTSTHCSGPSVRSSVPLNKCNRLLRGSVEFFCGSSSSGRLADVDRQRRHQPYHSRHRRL
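Cysteine protease activity tested under reducing, mildly acidic conditions (100 mM sodium acetate pH 5.5, 5 mM DTT) plus 0.01% Triton X-100. Cruzain 1.5 nM; substrate Z-FR-AMC 2 uM; 15 min compound preincubation at room temperature.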
Cruzain inh noDet: qHTS Assay for Promiscuous and Specific Inhibitors of Cruzain (without detergent). purified cruzain, Z-FR-AMC fluorescence, no detergent. Cruzipain (Trypanosoma cruzi), P25779. 200,000 tested, 2.3% active. Potency, µM, actives largely listed as inhibitors; also: nearly all actives have a fitted effect of over 40% in size
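Purified cruzain at 1.5 nM, pre-incubated 15 min with compound at room temperature in 100 mM sodium acetate pH 5.5, 5 mM DTT, 0.00005% Triton X-100. Reaction started with 2 uM Z-FR-AMC; AMC fluorescence increase over 60 s gives rate.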
Each line names hits and unclear results; the compound was inactive in the other large screens. Compounds with a hit are over-represented: about 2.6% of the library has one in this group of screens. Calls follow the shape of the dose curve; as a rule, active = well fitted curve in the direction sought with a large enough effect; inconclusive = small, poorly fitted or top-dose-only effect, or another doubt; inactive = no such curve, though single readings can be large; an effect the other way counts as inactive or inconclusive.

Fc1ccc(Nc2nc(-c3ccc(F)cc3)c3c(n2)-c2ccccc2OC3)cc1	Cruzain inh noDet inconclusive
Cc1ccc(Cl)cc1NC(=O)C(=O)NCC(c1cccnc1)N1CCc2ccccc21 (stereo unspecified)	none
Fc1ccc2nc(Nc3nc4cc5c(cc4s3)OCO5)sc2c1	Cruzain inh noDet inconclusive
CCC(=O)NCC(=O)OCC(=O)c1ccccc1	none
COc1ccc(CNC(=O)c2ccc(CSc3nc4ccncc4n3Cc3ccccc3F)cc2)cc1	none
Cc1cc(C)c(Cn2c(C)c(CNCCCc3ccccc3)c(C(=O)O)c2C)c(C)c1	none
CC1CCCC(C)N1C(=O)CSc1nnc(NC(=O)Cc2cccs2)s1 (stereo unspecified)	none
CC1=C(C(=O)Nc2ccc(C)cc2C)C(c2cc(Br)ccc2F)n2ncc(C(=O)Nc3ccc(C)cc3)c2N1 (stereo unspecified)	none
CCOc1ccc2noc3c2c1C(=O)c1ccccc1-3	none
NC(Cc1cc(I)c(Oc2ccc(O)c(I)c2)c(I)c1)C(=O)O (stereo unspecified)	none
Cc1ccc(Cn2ccc(NC(=O)c3cc(-c4ccc(F)cc4)on3)n2)cc1	Cruzain inh noDet 20µM
Cc1oc2ncn(CC(C)C)c(=O)c2c1C(=O)NCCCN(Cc1ccccc1)C(C)C	none
N#Cc1ccc(N/N=C/c2cn(-c3ccccc3)nc2-c2ccccc2)c([N+](=O)[O-])c1	Cruzain inh noDet 5µM
Cc1cc(/C=C2/SC(=S)N(c3ccc([N+](=O)[O-])cc3)C2=O)c(C)n1-c1cccnc1	Cruzain inh noDet 15.8µM
CCc1c(C)sc(NC(=O)CCc2ccc(OC)cc2)c1C(N)=O	none
CCOc1ccc(-c2nc(SCC(=O)c3ccccc3)n[nH]2)cc1	Cruzain inh noDet inconclusive
Cc1cccc(C(=O)Nc2ccc(NC(=O)Cc3ccc(Cl)cc3)cc2)c1	Cruzain inh noDet inconclusive
CCCCC/C=C\C/C=C\C=C\[C@@H](O)C/C=C\CCCC(=O)O	none
O=C(NCc1ccco1)c1c[nH]c2ccc(S(=O)(=O)Nc3ccc(F)cc3F)cc2c1=O	none
Cc1cc(C)c(S(=O)(=O)NCC(c2ccc(N(C)C)cc2)N2CCc3ccccc32)c(C)c1 (stereo unspecified)	Cruzain inh noDet 20µM
CCC(=O)N1CCc2cc(S(=O)(=O)NC(C(=O)NCc3ccc(OC)cc3)C(C)C)ccc21 (stereo unspecified)	none
CN(C)c1ccc(/C=N/NC(=O)c2ccc(CN3C(=O)c4cccc5cccc3c45)cc2)cc1	Cruzain inh noDet 3.98µM
COc1ccc(C)cc1S(=O)(=O)NCC(c1ccc(N(C)C)cc1)N1CCc2ccccc21 (stereo unspecified)	Cruzain inh noDet inconclusive
COc1ccc(Cl)cc1N/C(N)=N/c1nc(CSc2ccc(C)cc2)cc(=O)[nH]1	Cruzain inh noDet inconclusive
COC(=O)c1ccc(CC(=O)c2nc3ccccc3s2)cc1	Cruzain inh noDet 32µM
CCOC(=O)c1ccc(N2C(=O)c3n[nH]c(C)c3C2c2ccccc2OC)cc1 (stereo unspecified)	none
Cc1ccc(Cn2c(CCCNC(=O)c3ccco3)nc3ccccc32)cc1	none
COc1ccc(Oc2ncc3nc(-c4ccc(F)cc4)c(=O)n(CCC#N)c3n2)cc1	none
Cc1ccc(CNC(=O)Cn2c(=O)n(-c3cccc(Cl)c3)c(=O)c3sc4ccccc4c32)cc1	Cruzain inh noDet 13µM
CCOc1ccc(C(=O)N2CCCCC2CCN2CCOCC2)cc1 (stereo unspecified)	none
CC1CCC(NC(=O)Cn2ncc3c4ccccc4n(Cc4ccc(Cl)cc4)c3c2=O)CC1 (stereo unspecified)	none
Cc1cccc(CNC(=O)CN2C(=O)CCn3nc(-c4cn(C)c5ccccc45)cc32)c1	Cruzain inh noDet inconclusive
CC(=O)Nc1nnc(SCC(=O)c2ccc3c(c2)Cc2ccccc2-3)s1	none
Cc1cccc(N2CCN(C(=O)c3c4c(nc5ccccc35)C(=O)N(C3CCCCC3)C4)CC2)c1C	none
N#C/C(=C/c1ccc(N2CCCC2)c([N+](=O)[O-])c1)c1nc2ccccc2[nH]1	none
CC(C)CCNC(=O)c1cc(-c2ccc(Br)s2)nc2ccccc12	Cruzain inh noDet 3.2µM
CCOc1ccc(NC(=S)N(CCc2c(C)[nH]c3ccc(C)cc23)Cc2ccco2)cc1	Cruzain inh noDet 3.16µM
COc1ccc2c(Sc3ccccc3)c(C(=O)NCCc3ccc(Cl)cc3)[nH]c2c1	Cruzain inh noDet inconclusive
Fc1ccc(Nc2nc(-c3ccoc3)nc3ccccc23)cc1	Cruzain inh noDet 25.1µM
Cc1ccc(C2c3cccn3CCN2S(=O)(=O)c2ccc([N+](=O)[O-])cc2)cc1 (stereo unspecified)	Cruzain inh noDet 31.6µM
CCOc1cc(/C=N/Nc2nc(-c3cccc(S(=O)(=O)N4CCCC4)c3)cs2)ccc1O	Cruzain inh noDet 15.8µM
C=CCc1ccccc1OCc1nc2ccc(C)cc2[nH]1	none
COc1ccc(OC)c(NC(=S)N(CCc2c(C)[nH]c3ccc(C)cc23)Cc2cccs2)c1	Cruzain inh noDet 25.1µM
Cc1coc2cc3oc(=O)c(CC(=O)NCc4ccccc4)c(C)c3cc12	none
O=C(Nc1ccc(N2CCOCC2)cc1)c1cc2ccccc2o1	none
Nc1ccc2nc(-c3ccc(Cl)cc3)[nH]c2c1	Cruzain Triton inconclusive, Cruzain inh noDet 20µM
CC(C)c1ccc(C2c3c(-c4ccccc4O)n[nH]c3C(=O)N2CCc2ccccc2)cc1 (stereo unspecified)	Cruzain inh noDet 20µM
Cc1nc(NC(=O)c2ccc(-c3cc4ccccc4oc3=O)cc2)ccc1Br	Cruzain inh noDet inconclusive
Cc1ccc(-n2c(C)cc(/C=N/NC(=O)c3ccncc3)c2C)cc1	none
Cc1ccc(NC(=O)c2nnn(CC(=O)Nc3ccc(C)c(Cl)c3)c2N)c(C)c1	Cruzain inh noDet 10µM
C/C(=N\NC(=O)c1cccc(S(=O)(=O)Nc2ccccc2Cl)c1)c1ccc(-n2ccnc2)cc1	Cruzain inh noDet 20µM
COc1ccccc1C(=O)NC1(C(F)(F)F)C(=O)Nc2c1c(=O)[nH]c(=O)n2-c1ccc(F)cc1 (stereo unspecified)	none
COC(=O)c1c(NC(=O)CN2C(=O)NC3(CCC(C(C)(C)C)CC3)C2=O)sc2c1CCCCC2 (stereo unspecified)	Cruzain inh noDet 16µM
COc1ccccc1CNC(=O)CN1C(=O)CCc2cc(S(=O)(=O)N3CCOCC3)ccc21	none
Nc1nc(SCC(=O)c2ccc(Br)cc2)c2[nH]cnc2n1	none
CCOC(=O)c1c(NC(=O)CS(=O)(=O)c2ccc(Cl)cc2)sc2c1CCCC2	none
O=C(Nc1cccc(F)c1)C1CCN(S(=O)(=O)c2ccc3[nH]c4c(c3c2)CCCCC4)CC1	Cruzain inh noDet 15.8µM
COc1ccc(CNC(=O)CSc2nnc(C)c3c(C)n(-c4ccccc4)nc23)c(OC)c1	none
Cc1ccc(/C=N/c2sc3c(c2C#N)CCC3)s1	none
Clc1ccc(OCCSCc2nc3ccccc3[nH]2)cc1	Cruzain Triton inconclusive, Cruzain inh noDet 25µM
CCOc1ccc(OCC)c(Nc2ccc3cc(S(=O)(=O)N4CCCC4)ccc3n2)c1	none
COc1cc2nc(NCCc3cccc(C)c3)n3nc(-c4ccccc4)nc3c2cc1OC	none
CCCCN(C)CCCNC(=O)c1cc(-c2ccc(Br)s2)nc2ccccc12	none
CCc1cccc(C)c1NC(=O)Cn1ccn(-c2cccc(OC)c2)c(=O)c1=O	none
Cc1cc(C)cc(NC(=O)CCCN2C(=O)COc3ccc(C)cc32)c1	Cruzain inh noDet inconclusive
Cc1ccc(C(C)C)c(OCCSc2nc(-c3cccs3)nc3cc(=O)[nH]n23)c1	Cruzain inh noDet 7.9µM
COC(=O)c1c(NC(=O)CN2CCN(Cc3ccc4c(c3)OCO4)CC2)sc(C)c1C	none
COc1ccc(CNC(=O)c2ccc(-c3nc(CSc4ccc(C)cc4)c(C)o3)cc2)cc1OC	Cruzain inh noDet inconclusive
